The text below walks through data of PubChem BioAssay (NCATS).

The structures appear in SMILES notation. Where “and” joins values, the source holds several entries; their conditions need not be identical. Equal entries are not always repeated. Records with an inconclusive call do not appear. Calls of active or inactive are those of the source. Calls come from the whole dose curve; as a rule, active = well fitted curve in the direction sought with a large enough effect; inconclusive = small, poorly fitted or top-dose-only effect, or another doubt; inactive = no such curve, though single readings can be large; an effect the other way counts as inactive or inconclusive.

Assay [1] can be described thus: qHTS of pediatric cancer cell lines to identify multiple opportunities for drug repurposing: Confirmatory screen for BT-37 cells (AID 1347117). Note: nearly all actives have a fitted effect of over 55% in size. Note: potency is the fitted concentration of half-maximal effect. In a few lines: (§1)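 Cells (500-1,000/well) rested 5 h, then received compounds for 48 h; metabolically active cells were measured by CellTiter-Glo luminescence. Final concentrations spanned up to 46 µM (MIPE, 11-point) or 0.59 nM-46 µM (NPC, 8-point) in primary screens, 11-point in follow-ups.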
On the technique in general: Quantitative high-throughput screening tests each substance at several concentrations.

The nature of assay [2]: qHTS of pediatric cancer cell lines to identify multiple opportunities for drug repurposing: Confirmatory screen for TC32 cells (AID 1347118).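 Note: cells exposed to compound for 48 h before the read; nearly all actives have a fitted effect of over 65% in size.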 Note: potency is the fitted concentration of half-maximal effect. In outline: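 Luminescent ATP read-out (CellTiter-Glo) of metabolically active TC32 cells after 48 h exposure. Concentration-response curves came from 11-point (MIPE, 0.78 nM–46 µM) or 8-point (NPC, 0.59 nM–46 µM) primary titrations; follow-up used 11 points.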

Assay [3] is described as follows: qHTS of pediatric cancer cell lines to identify multiple opportunities for drug repurposing: Confirmatory screen for control Hh wild type fibroblast cells (AID 1347121). Note: nearly all actives have a fitted effect of over 70% in size. Note: potency is the fitted concentration of half-maximal effect. In a few lines: as §1
Assay [4] in a line: qHTS of pediatric cancer cell lines to identify multiple opportunities for drug repurposing: Confirmatory screen for U-2 OS cells (AID 1347122). Note: nearly all actives have a fitted effect of over 65% in size. Note: potency is the fitted concentration of half-maximal effect. In a few lines: as §1
A short description of assay [5]: qHTS of pediatric cancer cell lines to identify multiple opportunities for drug repurposing: Confirmatory screen for Rh30 cells (AID 1347126). Note: nearly all actives have a fitted effect of over 55% in size. Note: potency is the fitted concentration of half-maximal effect. In a few lines: as §1
Assay [6] can be described thus: qHTS of pediatric cancer cell lines to identify multiple opportunities for drug repurposing: Confirmatory screen for OHS-50 cells (AID 1347128).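 Note: compound exposure lasted 48 h at 37 degrees C; nearly all actives have a fitted effect of over 55% in size.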 Note: potency is the fitted concentration of half-maximal effect. In a few lines: as §1
Assay [7] in a line: qHTS of pediatric cancer cell lines to identify multiple opportunities for drug repurposing: Confirmatory screen for SK-N-SH cells (AID 1347129).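 Note: cells exposed to compound for 48 h before viability read; nearly all actives have a fitted effect of over 60% in size.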 Note: potency is the fitted concentration of half-maximal effect. In a few lines: as §1
Another assay deals with Furin (Homo sapiens) (UniProt P09958). The assay is described as follows: Furin counterscreen qHTS for Zika virus inhibitors (AID 1347149). Note: nearly all actives have a fitted effect of over 70% in size. Note: potency is the fitted concentration of half-maximal effect. In a few lines:
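Counterscreen measures cleavage of 2 microM BOC-RVRR-AMC, below its ~15 microM Km, by 5 nM full-length human furin at pH 7.0 after a 15-min compound preincubation. Inhibition derives from the 15-min fluorescence increase at 37C.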

For assay [8], the system named is Zika virus NS2B-NS3 protease (linked construct). The assay is described as follows: Confirmatory screen NINDS AMC qHTS for Zika virus inhibitors (AID 1347152). Note: potency is the fitted concentration of half-maximal effect; nearly all actives have a fitted effect of over 70% in size. In a few lines:
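Linked NS2B-NS3 1 nM, Tris pH 8.0/0.01% Tween 20; cpd 15 min RT dark; + Nle-KRR-AMC 10 µM (Km 18.3 µM); read 0 and 15 min, 340/450 nm; %inh vs controls, 4-param Hill.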

A short description of assay [9]: qHTS of pediatric cancer cell lines to identify multiple opportunities for drug repurposing: Confirmatory screen for SJ-GBM2 cells (AID 1347116). Note: nearly all actives have a fitted effect of over 60% in size. Note: potency is the fitted concentration of half-maximal effect. In outline: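 Viability measured as metabolically active cells via CellTiter-Glo luminescence following 48 hours of compound exposure, 11-point dilutions in confirmatory testing. 500-1,000 cells/well plated 5 hours before dosing; controls were DMSO and 2.3 µM bortezomib.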

Assay [10] is described as follows: qHTS of pediatric cancer cell lines to identify multiple opportunities for drug repurposing: Confirmatory screen for RD cells (AID 1347124).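 Note: cells exposed to compound for 48 h before viability readout; nearly all actives have a fitted effect of over 65% in size.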 Note: potency is the fitted concentration of half-maximal effect. In outline: as §1
Assay [11] in a line: qHTS of pediatric cancer cell lines to identify multiple opportunities for drug repurposing: Confirmatory screen for Rh18 cells (AID 1347125). Note: nearly all actives have a fitted effect of over 55% in size. Note: potency is the fitted concentration of half-maximal effect. In a few lines: as §1
In assay [12] the target is N-terminal Xaa-Pro-Lys N-methyltransferase 1 (Homo sapiens) (UniProt Q9BV86). Nature of the assay: qHTS Assay for Inhibitors of N-terminal methyltransferase 1 (NTMT1): LOPAC validation of the NTMT1 SAHH-coupled ThioGlo3 Assay (AID 1347143).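 Note: SAH from peptide methylation measured as thiol fluorescence via SAHH coupling and ThioGlo3; nearly all actives have a fitted effect of over 70% in size.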 Note: potency is the fitted concentration of half-maximal effect. In a few lines: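 NTMT1 125nM + cpds (various conc.), 1 min RT; add SAM 100uM/SAHH 10uM/ThioGlo3 15uM (addition mix). SAHH-coupled thiol detection, Ex340/Em450, t0 and 30 min RT; signal normalized to background. LOPAC 1280-cpd pilot.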
N-terminal Xaa-Pro-Lys N-methyltransferase 1 (Homo sapiens), sequence (Q9BV86 whole entry, looked up): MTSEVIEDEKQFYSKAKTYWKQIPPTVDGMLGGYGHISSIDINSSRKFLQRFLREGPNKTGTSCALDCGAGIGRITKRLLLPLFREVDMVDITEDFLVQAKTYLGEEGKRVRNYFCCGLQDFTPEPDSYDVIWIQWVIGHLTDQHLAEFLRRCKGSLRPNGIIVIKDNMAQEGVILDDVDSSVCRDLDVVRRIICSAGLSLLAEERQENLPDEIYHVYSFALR

The test system of assay [13] is Zika virus NS2B-NS3 protease (unlinked). Nature of the assay: Optimization of GU AMC qHTS for Zika virus inhibitors: Unlinked NS2B-NS3 protease assay (AID 1347151). Note: nearly all actives have a fitted effect of over 80% in size. Note: potency is the fitted concentration of half-maximal effect. In outline:
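Fluorescence read-out (340 nm ex / 450 nm em) of AMC peptide cleavage, taken immediately and after 15 min at room temperature (~20% conversion). Enzyme was the unlinked NS2B–NS3 complex at 25 nM in Tris pH 8.0 buffer.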

Assay [14] relates to Zika virus NS2B-NS3 protease. The assay is described as follows: Primary screen GU AMC qHTS for Zika virus inhibitors (AID 1347154). Note: nearly all actives have a fitted effect of over 70% in size. Note: potency is the fitted concentration of half-maximal effect. In a few lines:
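Fluorogenic AMC-substrate cleavage by noncovalent NS2B-NS3 protease complex (25 nM, pH 8.0 Tris buffer with Tween 20) followed for 15 minutes at room temperature (~20% conversion). Percent inhibition from ex340/em450 signal change, fitted by 4-parameter Hill equation.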

Assay [15] relates to Zika virus NS2B-NS3 protease (unlinked complex). The assay is described as follows: Primary screen GU Rhodamine qHTS for Zika virus inhibitors: Unlinked NS2B-NS3 protease assay (AID 1347159). Note: potency is the fitted concentration of half-maximal effect; nearly all actives have a fitted effect of over 60% in size. In outline: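 Percent inhibition came from the 15-min rise in Rhodamine110 fluorescence (1.5 microM substrate, ~15% conversion), normalized to no-inhibitor and no-enzyme wells and Hill-fitted. Unlinked protease, 25 nM, pH 8.0 Tris buffer; compounds up to 114 microM, 15-min preincubation.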

The test system is the same in assay [16]. Nature of the assay: Confirmatory screen GU AMC qHTS for Zika virus inhibitors (AID 1347153). Note: nearly all actives have a fitted effect of over 70% in size. In a few lines: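 Compounds were preincubated 15 min at room temperature with 25 nM noncovalent NS2B-NS3 protease at pH 8.0; AMC substrate added at 10 microM and 15-min fluorescence gain (340/450 nm) converted to percent inhibition, fitted 4-parameter.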

Furin (Homo sapiens), sequence (P09958 whole entry, looked up): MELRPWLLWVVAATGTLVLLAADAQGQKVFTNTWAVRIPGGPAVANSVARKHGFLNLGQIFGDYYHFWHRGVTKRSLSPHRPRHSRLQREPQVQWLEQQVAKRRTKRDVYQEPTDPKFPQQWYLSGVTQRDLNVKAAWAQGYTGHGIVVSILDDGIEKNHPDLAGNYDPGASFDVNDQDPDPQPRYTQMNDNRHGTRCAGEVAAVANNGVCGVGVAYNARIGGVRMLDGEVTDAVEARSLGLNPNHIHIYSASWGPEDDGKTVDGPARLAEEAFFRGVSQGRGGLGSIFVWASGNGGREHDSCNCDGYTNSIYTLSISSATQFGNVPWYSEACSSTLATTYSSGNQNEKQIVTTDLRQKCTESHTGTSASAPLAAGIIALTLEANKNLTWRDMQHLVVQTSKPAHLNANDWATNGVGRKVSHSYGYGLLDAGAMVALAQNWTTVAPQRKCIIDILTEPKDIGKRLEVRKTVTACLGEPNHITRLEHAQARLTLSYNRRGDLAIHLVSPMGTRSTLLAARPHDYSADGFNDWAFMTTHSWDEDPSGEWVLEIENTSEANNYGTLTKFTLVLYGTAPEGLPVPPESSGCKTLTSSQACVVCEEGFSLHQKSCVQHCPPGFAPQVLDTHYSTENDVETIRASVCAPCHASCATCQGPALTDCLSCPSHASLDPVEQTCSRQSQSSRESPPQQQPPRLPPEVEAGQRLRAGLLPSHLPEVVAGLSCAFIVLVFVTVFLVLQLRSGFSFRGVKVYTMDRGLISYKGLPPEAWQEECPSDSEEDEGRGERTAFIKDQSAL

With `COc1cc(NCc2ccc3nc(N)nc(N)c3c2C)cc(OC)c1OC`, the Potency in assay [1] was 2.61 µM (active); in assay [2] it was 0.585 µM (active); in [5] it was 4.65 µM (active); in assay [6] it was 3.69 µM (active); in assay [7], 4.69 µM (active); with Furin (Homo sapiens), 17.1 µM (active). Further, the Potency in [8] is 24.1 µM (active). Also, the Potency entry in assay [3] and in assay [4] was “inactive” each time.

As for `CC1CC2C3CCC4=CC(=O)C=C[C@]4(C)[C@@]3(F)[C@@H](O)C[C@]2(C)[C@@]1(O)C(=O)CO` (stereo not given in full), the Potency entry in [9], in [1], in [2], in assay [3], in [4] and in assay [10] was “inactive” each time. In addition, the Potency entry in assay [11], in [6], in assay [7], in [12], in assay [13] and in assay [14] was “inactive” in each case.

With `CN(C)c1ccc(C(=C2C=CC(=[N+](C)C)C=C2)c2ccc(N(C)C)cc2)cc1`, the Potency in [9] is 1.17 µM (active); in assay [1] it was 1.17 µM (active); in [2] it was 0.928 µM (active); in assay [3] it was 1.04 µM (active); in assay [4], 1.85 µM (active); in assay [10] it was 0.928 µM (active). In addition, the Potency is 1.47 µM (active) in assay [11], 1.17 µM (active) in [5], 3.69 µM (active) in assay [6] and 1.32 µM (active) in [7]. For the same molecule, the Potency entry in assay [14] is “inactive”.

Consider `CNC(=O)c1cc(Oc2ccc(NC(=O)Nc3ccc(Cl)c(C(F)(F)F)c3)cc2)ccn1`, for which the Potency in assay [1] is 23.3 µM (active); in [2], 18.5 µM (active); in assay [6], 18.5 µM (active); in assay [7] it was 20.9 µM (active); in [13], 9.87 µM (active); in [15] it was 8.91 µM (active). Besides, the Potency entry (with Furin (Homo sapiens); in assay [14]) was “inactive” in each case.

With `CCN(CC)CC#CCOC(=O)C(O)(c1ccccc1)C1CCCCC1` (stereo not given), the Potency result in assay [13] and in assay [14] was “inactive” in each case.

Take `CCOC(=O)c1ccc(C#Cc2ccc3c(c2)C(C)(C)CCS3)nc1`: the Potency result in assay [1], in assay [3], in [10], in [11], in [6] and in [7] was “inactive” in each case. The Potency in assay [14] was 31.6 µM (active) and 21.5 µM (active).

With `Cc1ccc(S(=O)(=O)N[C@@H](Cc2ccccc2)C(=O)CCl)cc1`, the Potency entry in assay [13] and in [14] was “inactive” in each case.

For the molecule `CC1=C(C(=O)O)N2C(=O)[C@@H](NC(=O)C(N)c3ccccc3)[C@H]2SC1` (stereo not given in full), the Potency result in assay [12], in assay [13] and in assay [14] was “inactive” throughout.

On to `CCN(CC)CCn1c(=O)c(Cc2ccc(OC)cc2)nc2ccccc21`, for which the Potency result in [13] and in [14] was “inactive” each time.

In the case of `Cc1cc(NS(=O)(=O)c2ccc(N)cc2)no1`, in assay [14], the Potency entry was “inactive”.

On to `CCOc1cc(N)c(Cl)cc1C(=O)NCC1CN(Cc2ccc(F)cc2)CCO1` (stereo not given), for which, in assay [14], the Potency entry was “inactive”.

As for `COc1c(N2CCNC(C)C2)c(F)cc2c(=O)c(C(=O)O)cn(C3CC3)c12` (stereo not given), the Potency was 24.1 µM (active) and 27.1 µM (active) in the assay with Furin (Homo sapiens); 27.1 µM (active) and 30.4 µM (active) in [8]; 16.1 µM (active) and 24.1 µM (active) in assay [14].

As for `C#CCN[C@@H]1CCc2ccccc21`, the Potency result in assay [14] was “inactive”.

In the case of `N[C@@H](Cc1ccc(O)c(O)c1)C(=O)O`, the Potency in [12] was 50.1 µM (active); in [14], 27.1 µM (active).

Regarding `O=C(O)C1CCCN(CCC=C(c2ccccc2)c2ccccc2)C1` (stereo not given), the Potency result in [12], in assay [13] and in assay [14] was “inactive” in each case.

`CCn1cc(C(=O)O)c(=O)c2cc(F)c(N3CCN(C)CC3)cc21`: the Potency result in assay [14] is “inactive”.

For the molecule `NC(=O)c1cccnc1`, in assay [2], the Potency was 16.5 µM (active). In addition, the Potency result in assay [3], in assay [4], in [10], in [5], in [6] and in [7] was “inactive” each time. The Potency result in assay [14] is “inactive”.

Turning to `CNC1CCCN(c2c(F)cc3c(=O)c(C(=O)O)cn(C4CC4)c3c2OC)C1` (stereo not given), the Potency is 7.62 µM (active) and 24.1 µM (active) with Furin (Homo sapiens); 27.1 µM (active) in [8]; 25.6 µM (active) in assay [14]. Also, in assay [16], the Potency result was “inactive”.
